Screening results (PubChem)
ALOX12 inhib: 12-hLO (ALOX12) enzyme inhibition; P18054; AID 1452; hit rate 0.12% among 150,000; Potency, µM (highest dose often 57.1 µM), without a hit: top-dose activity change, negative = inhibition, actives largely listed as inhibitors; purified 12-hLO, xylenol orange hydroperoxide absorbance; also: potency is read from the fitted curve at half-maximal effect; nearly all actives have a fitted effect of over 55% in size
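Purified human 12hLO (150 nM), preincubated 15 min with compound, then 40 uM arachidonic acid for 30 min, room temperature, Hepes pH 7.0 with 0.01% Triton X-100. Hydroperoxide detected by ferrous iron/xylenol orange; 573/405 nm absorbance ratio gives reaction progress.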
IMPase Li cell: IMPase inhibition in cells with lithium potentiation; CHO-M1 cells, IP1 TR-FRET (IP-One), carbachol + lithium; Potency, µM (titrated, usually from 59.4 µM), inactives show at the highest dose activity, negative = IMPase inhibition, usual class: inhibitors; hit rate 0.35% among 210,000;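 also: IP1 builds up when IMPase is blocked and the TR-FRET signal falls; potency is read from the fitted curve at half-maximal effect; plate controls were basal vehicle for no effect and high inhibitor control for full effect; nearly all actives have a fitted effect of over 50% in size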
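Readout is a homogeneous TR-FRET IP1 immunoassay (Ex 320, Em 665 and 620), where raised cytosolic IP1 lowers signal. Cells were CHO-M1 treated 30 min at 37C with test compounds plus a little lithium; AC50 values came from Hill-equation fitting.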
HPGD block: blocks human HPGD enzyme activity | P15428 | purified HPGD, NADH fluorescence kinetic, PGE2 substrate | Potency, µM, without a hit: at the highest dose activity change, negative = inhibition, actives largely listed as inhibitors | hit rate 4.3% among 150,000; active = well fitted inhibition curve with a large enough effect, not every such curve was filed as active; inconclusive = small, poorly fitted or top-dose-only effect, or another doubt; inactive = no such curve, though single readings can be large or run the other way; also: potency is read from the fitted curve at half-maximal effect
Target sequence (P15428 whole entry, looked up): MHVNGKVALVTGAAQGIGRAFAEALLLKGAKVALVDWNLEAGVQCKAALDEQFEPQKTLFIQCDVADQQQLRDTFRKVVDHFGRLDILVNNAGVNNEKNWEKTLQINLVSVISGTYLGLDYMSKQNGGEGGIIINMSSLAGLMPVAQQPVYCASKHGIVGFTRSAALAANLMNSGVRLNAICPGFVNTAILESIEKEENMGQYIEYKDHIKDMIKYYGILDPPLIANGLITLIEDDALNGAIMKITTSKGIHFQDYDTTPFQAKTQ
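20 nM HPGD preincubated 15 min at room temperature with compound in 50 mM Tris-HCl pH 8, 0.01% Tween 20. Started with 1 mM NAD+ and 30 uM prostaglandin E2; NADH fluorescence (360/450 nm) read 5 times over 30-s intervals, last minus first.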
IMPase cell inh: membrane-permeable compound that blocks inositol monophosphatase; P97697; CHO-M1 cells, IP1 accumulation, HTRF TR-FRET ratio; inhibition (IP1 accumulation), % at 46.1 µM; 120,000 tested, under 10 active; AID 901; active = well fitted curve in the direction sought with a large enough effect in the signal ratio, not every such curve was filed as active; inconclusive = small, poorly fitted or top-dose-only effect, or a change in a side signal; inactive = no such curve, though single readings can be large or run the other way; the % refers to the signal ratio;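 also: cells stimulated with carbachol in lithium chloride buffer; plate controls were DMSO basal wells for no effect and reference inhibitor wells for full effect; higher means more IMPase inhibition seen as more IP1 and lower FRET ratio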
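Seeded CHO-M1 cells were dosed with compound at up to 46 uM, stimulated with carbachol for 30 min, then lysed in IP-One detection reagents. Higher IP1 lowers the TR-FRET signal.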
ALDH1A1 block: ALDH1A1 (human) enzyme inhibition; P00352; hit rate 7.3% among 220,000; Purified ALDH1A1, NADH fluorescence, propionaldehyde substrate; Potency, µM (titrated, usually from 75.3 µM), for inactives: at the highest dose activity, negative = inhibition, most hits filed as inhibitors; active = well fitted inhibition curve with a large enough effect, not every such curve was filed as active; inconclusive = small, poorly fitted or top-dose-only effect, or another doubt; inactive = no such curve, though single readings can be large or run the other way;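 also: potency is read from the fitted curve at half-maximal effect; plate controls were no enzyme wells and a reference inhibitor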
Target sequence (P00352 whole entry, looked up): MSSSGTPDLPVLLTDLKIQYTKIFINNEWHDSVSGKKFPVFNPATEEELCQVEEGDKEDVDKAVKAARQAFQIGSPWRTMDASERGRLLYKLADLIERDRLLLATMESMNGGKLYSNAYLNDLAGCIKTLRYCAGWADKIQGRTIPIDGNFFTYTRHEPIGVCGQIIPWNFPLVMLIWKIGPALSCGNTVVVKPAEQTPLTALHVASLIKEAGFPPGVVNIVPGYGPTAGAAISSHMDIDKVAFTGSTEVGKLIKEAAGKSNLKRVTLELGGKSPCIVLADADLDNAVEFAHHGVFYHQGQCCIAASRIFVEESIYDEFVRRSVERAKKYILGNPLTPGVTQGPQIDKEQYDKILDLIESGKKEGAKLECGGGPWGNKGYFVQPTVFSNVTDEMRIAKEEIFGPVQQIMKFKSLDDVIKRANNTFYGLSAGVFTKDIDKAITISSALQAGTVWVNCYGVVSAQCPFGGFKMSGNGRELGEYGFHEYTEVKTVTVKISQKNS
PNC assembly inh: inhibitors of perinucleolar compartment assembly. PC3M PTB-GFP, PNC prevalence imaging, 16 h; active compounds read low. activity change (PNC), negative = inhibition, % at 10 µM. hit rate 3.1% among 140,000;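 active = readout at or below -70, meaning at least 70% loss of cells showing the perinucleolar compartment, a nuclear body marking cancer cells; inconclusive = readout between -30 and a set limit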;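 also: plate controls were DMSO wells for no effect and camptothecin positive control wells for full effect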
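PC3M cells stably expressing PTB-GFP, 750–1000 cells/well, treated 16 h at 37 °C with compound (23 nl of library stock), in duplicate. After paraformaldehyde fixation and Hoechst stain, imaged at 20x; PNC prevalence scored by image analysis.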
* hit, by the source's call; ? = inconclusive; · = no result shown; [ ] = remark or other dose. Shown are actives, neighbours in structure and some others; about 11% of the full set was active somewhere. Unless noted, calls follow the shape of the dose curve; as a rule, active = well fitted curve in the direction sought with a large enough effect; inconclusive = small, poorly fitted or top-dose-only effect, or another doubt; inactive = no such curve, though single readings can be large; an effect the other way counts as inactive or inconclusive. Unless noted, % is scaled to controls: 0 for no effect and ±100 for the full control effect.

SMILES	ALOX12 inhib	IMPase Li cell	HPGD block	IMPase cell inh	ALDH1A1 block	PNC assembly inh
O=C(Cn1ncc2c(=O)oc3ccccc3c21)NCC1CCCO1 (stereo not given)	5%	8%	2%	-1	8%	-119*
O=C(CN(C(=O)Cn1nnc(-c2cccs2)n1)c1ccc2c(c1)OCCO2)NCc1ccccc1	3%	11%	-16%	6	?	21
Cc1ccccc1C(=O)Nc1sc2c(c1C(=O)NCc1ccco1)CCC(C(C)(C)C)C2 (stereo not given)	·	·	·	5	·	·
O=C(O)C(Oc1ccc2ccc(=O)oc2c1)c1ccccc1 (stereo not given)	·	13%	-14%	·	?	·
CC1CN(Cc2csc(-c3ccc(Cl)cc3)n2)CC(C)O1 (stereo not given)	·	9%	·	·	16µM*	·
Cc1ccc(S(=O)(=O)c2nc(-c3ccccc3)oc2NCc2cccnc2)cc1	-17%	5%[38.3 µM]	-19%	-5	28µM*	15
O=C(Nc1ccccc1)OC[C@H](CN1CCCCC1)OC(=O)Nc1ccccc1	-1%[25.6 µM]	6%	-5%	0[20.6 µM]	-12%[20.9 µM]	·
Cc1ccc(C(=O)/C=C\C(=O)c2ccc(C)cc2)cc1	0%	12%	2.2µM*	·	7.1µM*	-10
Cc1ccc(NC(=O)/C=C/c2ccc(C)o2)c(C)c1	·	·	·	2	·	·
COCCCn1c(CCC(=O)O)ccc1-c1cccs1	-10%	16%[38.3 µM]	?	-3	?	-4
Cc1ccc(C(=O)CSc2cnc3ccccc3n2)cc1C	-5%	-2%	22µM*	·	22µM*	-5
O=C1CC(N2CCC(Cc3ccccc3)CC2)C(=O)N1CCc1ccccc1 (stereo not given)	-13%	28%[38.3 µM]	-17%	-11	2.2µM*	28
O=C1CC(c2ccc(F)cc2)Cc2nc(N3CCOCC3)ncc21 (stereo not given)	3%	24%[38.3 µM]	-21%	8	28µM*	-1
CN(C)S(=O)(=O)c1ccc(NC(=O)C2CCCN(C(=O)c3ccc(Cl)cc3)C2)cc1 (stereo not given)	6%	1%	-18%	·	13µM*	6
Cc1ccc(N(CN2C(=O)c3ccccc3C2=O)C(=O)c2ccc([N+](=O)[O-])cc2[N+](=O)[O-])cc1	-5%	1%	-6%	·	-9%	-30
CCOc1nc(-c2ccc(C)cc2)ccc1-c1noc(-c2ccccc2F)n1	·	·	·	-14	·	·
CCOC(=O)c1cc(OC(=O)c2cc(OC)c(OC)c(OC)c2)n(-c2ccccc2)n1	·	·	·	-4	·	·
O=C(c1cc(-c2ccc(Cl)c(Cl)c2)on1)N1CCN(c2ccccc2)CC1	-7%	18%[38.3 µM]	-4%	5	4%	-23
CCOC(=O)c1c(N)sc2c1CCC1C(=O)N(C3CCCCC3)C(=O)C21 (stereo not given)	-10%	23%[38.3 µM]	?	-2	13µM*	-6
Oc1ccccc1C1=NOC(O)(C(F)F)C1 (stereo not given)	-2%	-8%[38.3 µM]	16µM*	5	1%	?
COc1ccc(CNCC(=O)Nc2cccc(S(N)(=O)=O)c2)cc1	·	-6%	·	·	?	·
Cc1ccc2cn[nH]c2c1NC(=S)NC(=O)c1ccccc1	-29%	-22%[38.3 µM]	-16%	1	?	?
C=CCNC(=S)NNC(=O)c1ccc(Br)cc1	-2%	15%	-17%	5	-4%	-29
CN(C(=O)COC(=O)c1cc(NS(=O)(=O)c2cc([N+](=O)[O-])ccc2Cl)ccc1O)C1CCCCC1	3%	4%	0%	·	?	-95*
CN(Cc1ccccc1)C(=O)c1nc2ccccn2c1CNCCOc1cccnc1	·	20%	·	·	25µM*	·
SMILES	ALOX12 inhib	IMPase Li cell	HPGD block	IMPase cell inh	ALDH1A1 block	PNC assembly inh
COc1ccccc1NC(=O)c1ccc(NS(=O)(=O)c2ccc(F)c(F)c2F)cc1	-5%	-3%	-16%	·	?	-121*
Cc1ccc(NC(=O)NCCN2C(=O)C3C4C=CC(C4)C3C2=O)cc1 (stereo not given)	3%	-2%[38.3 µM]	-17%	-1	10µM*	-2
CCCn1c(=O)c2c(c3ccccc31)OC(C)C(=O)N2 (stereo not given)	-6%	2%[38.3 µM]	-4%	-6	6%	-88*
CCn1cc(C(=O)Nc2ccc(C)c([N+](=O)[O-])c2)cn1	-5%	2%	-16%	·	?	-87*
O=C(CN1C(=O)COc2ccc(Cl)cc21)Nc1cccc(C(=O)O)c1	·	·	·	-11	·	·
CN(C)C(=O)CNc1n[nH]c(=S)[nH]c1=O	·	·	·	·	0%	·
CS(=O)(=O)N1CCC[C@@]2(CCN(c3ccccn3)C2)C1	0%	15%	?	·	?	·
C[C@@H]1OC(OC2C(OC3CC[C@@]4(C)C5CC=C6C7CC(C)(C)CC[C@@]7(C(=O)O)CCC6(C)C5(C)CCC4[C@]3(C)CO)OCC(O)C2O)C(O)C(O)C1O (stereo not given in full)	2%	22%	-5%	·	5%	·
O=C(Nc1cccc(NC(=O)c2ccccc2[N+](=O)[O-])n1)c1ccccc1[N+](=O)[O-]	-5%	8%[38.3 µM]	-10%	-1	-17%	16
CC1=Nc2cc(C(=O)NC3CCCC3)ccc2Sc2ccc(C)cc21	·	·	·	-3	·	·
O=C(O)c1c(Sc2ccccc2)c2cc(Cl)ccc2n1Cc1ccc(Cl)cc1	?	2%	-1%	·	1%	·
O=[N+]([O-])c1cc(/C=N/n2c(-c3ccncc3)n[nH]c2=S)ccc1Cl	·	27%	·	·	?	·
Nc1c(C(=O)NCc2ccccc2)nnn1Cc1ccc(F)cc1	-1%	24%[38.3 µM]	-15%	-7	4%	4
Cc1ccc(N=N/C(=C\O)C(=O)c2ccc(Cl)cc2)cc1	·	22%	·	·	13µM*	·
O=S(=O)(Nc1ccc(N=Nc2ccc(O)c3ccccc23)cc1)c1ccccc1	-10%	20%	32µM*	·	-1%	?
COc1ccc(-c2c(C#N)c(SCC(=O)Nc3ccc(C)c(C)c3)nc(C)c2C(=O)Nc2ccccc2)cc1OC	·	·	·	2	·	·
CSc1nc(/C=C2\C=Nc3ccccc32)c(O)n1C	-4%	9%	35µM*	·	-5%	-25
C/C(=C1/SC(=S)N(CCC(=O)O)C1=O)c1ccc(O)cc1	-8%	24%[38.3 µM]	18µM*	0	?	-7
CCOc1ccccc1NC(=O)CN(CCc1ccccc1)S(=O)(=O)c1ccc(C)cc1	·	·	·	-4	·	·
CCOC(=O)C1CCN(C(=O)COc2ccc(Br)cc2C)CC1	·	17%	·	·	4%	·
COc1ccccc1Cn1cccc1C=O	·	5%	·	·	14µM*	·
O=C(N/N=C/c1cccc(F)c1)c1c(O)c2c([nH]c1=O)CCCC2	-1%	-4%	-18%	·	14%	-114*
